Bioassay records (PubChem)
Sampled rows, rich in hits. Any-hit rate of the full collection: about 2.4%.
D2 antag: antagonists of human D2 dopamine receptor; 2% of 340,000 active; P14416; HEK293 TREx D2 cells, calcium flux, dopamine EC80; inhibition, % at 10 µM; AID 485344; in the data active means inhibition above about 30%; inactive means below that, where a call was filed
Target sequence (P14416 whole entry, looked up): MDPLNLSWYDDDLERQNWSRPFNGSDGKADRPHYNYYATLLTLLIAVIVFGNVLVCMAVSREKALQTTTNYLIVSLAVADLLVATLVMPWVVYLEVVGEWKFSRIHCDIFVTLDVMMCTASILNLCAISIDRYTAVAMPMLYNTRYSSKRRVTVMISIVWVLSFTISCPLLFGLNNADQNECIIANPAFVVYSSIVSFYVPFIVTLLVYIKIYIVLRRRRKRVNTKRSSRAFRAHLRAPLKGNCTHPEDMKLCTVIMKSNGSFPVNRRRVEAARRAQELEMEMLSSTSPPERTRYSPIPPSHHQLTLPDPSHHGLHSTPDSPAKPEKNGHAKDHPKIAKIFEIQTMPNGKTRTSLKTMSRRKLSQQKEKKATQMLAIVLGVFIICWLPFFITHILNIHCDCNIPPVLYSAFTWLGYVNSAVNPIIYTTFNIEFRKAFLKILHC
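Measurement of antagonist activity uses fluorescent calcium dye in inducible HEK293 T-REx D2 cells: 10 s baseline, compound addition with 180 s read, EC80 dopamine addition with a further 180 s read.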
D2 PAM-1: human D2 receptor positive allosteric modulation | P14416 | DiscoveRx D2 beta-arrestin cells, luminescence, 90 min; 100% = 57 uM dopamine signal | potentiation, % (test concentration not listed) | 0.23% of 360,000 active | AID 624464; in the data active means potentiation above about 50%; inconclusive means mostly about 30% to 49%
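PathHunter beta-arrestin assay in DiscoveRx D2 cells. Compounds were added with an EC20 of dopamine (50 nM final) for 90 min at 37 deg C. Luminescence was read 1 h after detection reagent, with 57 uM dopamine as the EC100 control.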
D2 PAM-2: positive allosteric modulators of human D2 dopamine receptor; 0.34% of 340,000 active; potentiation, % at 10 µM; HEK293 T-REx D2, calcium flux, EC20 dopamine potentiation;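 active means potentiation over 3 SD above the plate norm, cut at about 30% in these data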
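Tetracycline-induced HEK293 T-REx cells force-coupled to calcium signalling expressed D2; compounds were pin-added after a 10 s baseline, read kinetically 180 s, then an EC20 dopamine challenge followed with a further 180 s calcium read.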
D2 ag-1: activates the human D2 dopamine receptor; DiscoveRx PathHunter D2 beta-arrestin, luminescence, 90 min; 100% = 57 uM dopamine signal; AID 624465; 0.084% of 360,000 active; activation, % (test concentration not listed); in the data active means activation above about 40%; inconclusive means between about 15% and that limit
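DiscoveRx PathHunter D2 beta-arrestin cells (2,100/well) attached overnight, then compound-stimulated 90 min at 37 C in HBSS/10 mM HEPES/0.1% Tween-20 buffer; beta-galactosidase complementation read by luminescence after 1 h at ambient temperature. Dopamine 57 uM final (EC100) as control.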
D2 ag-2: D2 dopamine receptor (human) agonism. P14416. HEK293 T-REx D2 cells, calcium flux agonist mode. activation, % at 2 µM. 0.53% of 340,000 active;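 active means activation over 3 SD above normal in the single-dose calcium agonist read, cut at about 30% in these data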
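Tetracycline-induced HEK293 Trex cells with D2 receptor force-coupled to calcium signaling, plated overnight at 30 C and loaded with no-wash calcium dye. Calcium flux read kinetically for 180 s after compound addition; responses flag agonists.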
Large screens that a line does not name were inactive; ! = not active in a repeat.

Cc1ccc(OCCCCN2CCc3ccccc3C2)cc1	D2 antag 73.4
COc1ccc(C2CCCN2C(=O)c2cccs2)cc1 (stereo unspecified)	D2 antag 78
COc1cccc(/C=C/C(=O)Nc2cccc(C(C)=O)c2)c1OC	none
COc1ccccc1NC(=O)Nc1nc(CC(=O)Nc2cc(F)ccc2F)cs1	D2 PAM-1 56
Fc1ccc(OCCOCCN2CCCC2)cc1	none (no result: D2 antag, D2 PAM-2, D2 ag-2)
O=C(c1cc(-c2ccccc2)nc2ccccc12)N1CCCC1	none
Cc1ccc(S(=O)(=O)C2(C(=O)NC3CCCC3)CC2)cc1	D2 PAM-2 35
CCCn1cnc2c(=O)oc3ccccc3c21	D2 antag 39
Cc1[nH]c2ccccc2c1C(=O)C(C)OC(=O)c1ccc(Cl)nc1 (stereo unspecified)	none
Cn1cccc1/C=C(/C#N)c1ccc(F)cc1	none
COc1cccc(OC)c1OCCCN1CCC(Cc2ccccc2)CC1	D2 antag 88.8
Cc1ccc(/C=C/C(=O)N2CC(=O)Nc3ccccc32)o1	D2 PAM-2 33
Cc1ccc(NC(=O)c2ccc([N+](=O)[O-])s2)cc1S(=O)(=O)N1CCOCC1	none (no result: D2 antag, D2 PAM-2, D2 ag-2)
CC(=O)N1N=C(c2ccc(C)cc2)OC1c1ccc(C(C)C)cc1 (stereo unspecified)	none
COc1cccc2c1OC1(C)CC2/C(=C(\C)O)C(=O)N1 (stereo unspecified)	D2 antag 51
Cc1nc2nc[nH]n2c(=O)c1NC(=O)CC12CC3CC(CC(C3)C1)C2	D2 PAM-2 31.4!
COCC(C)NC(=O)CSc1nnc(-c2cccc(S(=O)(=O)N3CCCCC3)c2)o1 (stereo unspecified)	none
O=[N+]([O-])c1ccc(Sc2ccncn2)c([N+](=O)[O-])c1	D2 ag-1 inconclusive (no result: D2 antag, D2 PAM-2, D2 ag-2)
CCOc1cc(/C=N/NC(=O)c2ccc(N(C)S(=O)(=O)c3ccccc3)cc2)ccc1OC	D2 antag 31
O=S(=O)(c1ccccc1)N1CCN(CCOc2ccc(F)cc2)CC1	none (no result: D2 antag, D2 PAM-2, D2 ag-2)
COc1ccc(NCC(=O)Nc2c(C)cccc2C)cc1S(=O)(=O)N1CCOCC1	none (no result: D2 antag, D2 PAM-2, D2 ag-2)
Cc1nc2ccc(S(=O)(=O)NC(C(=O)NCc3ccco3)C(C)C)cc2s1 (stereo unspecified)	D2 antag 31
Clc1ccc(OCc2nnc(-c3ccccc3Br)o2)cc1	D2 antag 36
CC(=O)N1N=C(c2cccnc2)OC1c1ccc(C(C)C)cc1 (stereo unspecified)	D2 antag 55.4
Cc1cc(Nc2ccccc2)c2c([N+](=O)[O-])cc(C)c(C)c2n1	D2 PAM-2 39.5
N#CC(C#N)=c1ccc2c(c1)N1C3=C(CCCC3)CC3CCCCC31N=2 (stereo unspecified)	D2 PAM-1 70.5
CCCCCCCCCCCNC(=O)c1ccoc1C	none (no result: D2 ag-2)
CCC(C)C(NC(=O)C1CCC(=O)N1C(=O)OCc1ccccc1)C(=O)NC(Cc1ccccc1)C(N)=O (stereo unspecified)	none (no result: D2 PAM-2)
Cc1cc2ccccc2n1-c1ccc(C(=O)N2CCC(C(=O)NCc3ccc(F)cc3)CC2)s1	none (no result: D2 antag, D2 PAM-1, D2 ag-1)
CCOC(=O)C1(Cc2ccccc2C(F)(F)F)CCN(CCCn2cccn2)CC1	D2 antag 48
CC(=O)Nc1ccc(N/C=C2/CCCC2=O)cc1	none
COc1cc(C(=O)N/C(=C\c2cn(C)c3ccccc23)C(=O)NCCCN2CCOCC2)cc(OC)c1OC	none
COc1ccc(C(=O)Nc2cccc(NC(=O)c3ccc(OC)c(OC)c3)n2)cc1OC	D2 PAM-1 85
Cc1ccc(-c2csc3ncnc(N4CCN(Cc5ccccc5)CC4)c23)cc1	none (no result: D2 antag, D2 PAM-2, D2 ag-2)
COC(=O)C1=C(C)OC(N)=C(C#N)C1c1cc2cc(C)ccc2nc1Cl (stereo unspecified)	none
O=S(=O)(c1ccc2c(c1)CCN2)N1CCCCCC1	none (no result: D2 antag, D2 PAM-1, D2 ag-1)
Cc1ccc(NC(=S)NC2CCN(Cc3ccccc3)CC2)cc1C	D2 antag 78, D2 PAM-1 inconclusive
COc1ccc(N2CCN(C(=O)c3c(C)nn(-c4ccc(F)cc4)c3-n3cccc3)CC2)cc1	none (no result: D2 antag, D2 PAM-1, D2 ag-1)
O=C(/C=C/c1ccccc1)NC1CC2CCCC(C1)N2Cc1ccccc1 (stereo unspecified)	D2 antag 88 (no result: D2 PAM-1, D2 ag-1)
Cc1c(C(=O)O)sc2nc(/C=C/c3cccc(F)c3)[nH]c(=O)c12	none
O=c1oc2c(CN3CCOCC3)c(O)ccc2cc1-c1ccc(Cl)cc1	none (no result: D2 antag, D2 PAM-1, D2 ag-1)
COC(=O)[C@@]1(Cc2ccc(F)cc2)[C@H]2c3cc(C(=O)N4CCCC4)n(CCO)c3C[C@H]2CN1C(=O)c1ccccc1	none
COc1cccc(CNS(=O)(=O)c2ccc(S(=O)(=O)N3CCCC3)cc2)c1	D2 PAM-2 32
O=C(ONC1=NCCCCC1)c1cccc([N+](=O)[O-])c1	D2 PAM-1 55
NC(=O)NN=C1CC2CC1C1C=CCC21 (stereo unspecified)	none (no result: D2 antag, D2 PAM-2, D2 ag-2)
Cc1ccc(-c2nc(S(=O)(=O)c3ccc(F)cc3)c(SCC(=O)NCC3CCCO3)o2)cc1 (stereo unspecified)	D2 PAM-2 36
COc1cc(C(=O)N2CCc3c([nH]c4ccccc34)C2c2ccc(F)cc2)cc(OC)c1OC (stereo unspecified)	none (no result: D2 antag, D2 PAM-1, D2 ag-1)
CCOC(=O)CNC(c1ccccc1)c1cc(Br)ccc1NC(=O)CCN1CCOCC1 (stereo unspecified)	D2 antag 38
COc1ccc(CNS(=O)(=O)c2cc3c(cc2Cl)N(C(C)=O)CCO3)cc1	none (no result: D2 antag, D2 PAM-1, D2 ag-1)
COc1ccc(CCC(C)N2CCC(Oc3ccc(C(=O)N4CCCC4)cc3)CC2)cc1 (stereo unspecified)	D2 antag 30
Cc1cccc(N(C)C(=O)CCNS(=O)(=O)c2ccc3c(c2)CCN3C(=O)C2CC2)c1	none (no result: D2 antag, D2 PAM-1, D2 ag-1)
CC(C)(C)c1ccc(NC(=O)c2ccccc2)c([N+](=O)[O-])c1	D2 PAM-2 33
Cc1[nH]n2c(=O)c3c(nc2c1-c1ccc(F)cc1)CCCC3	D2 antag 36
COc1ccc(/C=C2\SC(N3CCc4ccccc4C3)=NC2=O)cc1OC	D2 antag 53
COc1ccc(/C(N)=N/OC(=O)c2ccco2)cc1	none
Cc1ccc(N=c2c([N+](=O)[O-])nn(-c3ccc4c(c3)OCCO4)n2O)cc1F	D2 PAM-1 58, D2 ag-1 inconclusive
O=C(Nc1cccc([N+](=O)[O-])c1)C1CC(=O)N(C2CCCCC2)C1 (stereo unspecified)	D2 antag 30.6
